Our source for the inhibition values is PubChem BioAssay AID797 (University of Pittsburgh Molecular Library Screening Center, 2007).

The structures appear in SMILES notation. The whole screen tested about 200,000 compounds, of which about 110 (0.055%) were called active. No stated cut-off is given here; in the data, active means inhibition above about 50%; inactive means the rest. The entries come from a sample that favours actives as a whole.

Serine/threonine-protein kinase D1 (Homo sapiens), sequence (Q15139 whole entry, looked up): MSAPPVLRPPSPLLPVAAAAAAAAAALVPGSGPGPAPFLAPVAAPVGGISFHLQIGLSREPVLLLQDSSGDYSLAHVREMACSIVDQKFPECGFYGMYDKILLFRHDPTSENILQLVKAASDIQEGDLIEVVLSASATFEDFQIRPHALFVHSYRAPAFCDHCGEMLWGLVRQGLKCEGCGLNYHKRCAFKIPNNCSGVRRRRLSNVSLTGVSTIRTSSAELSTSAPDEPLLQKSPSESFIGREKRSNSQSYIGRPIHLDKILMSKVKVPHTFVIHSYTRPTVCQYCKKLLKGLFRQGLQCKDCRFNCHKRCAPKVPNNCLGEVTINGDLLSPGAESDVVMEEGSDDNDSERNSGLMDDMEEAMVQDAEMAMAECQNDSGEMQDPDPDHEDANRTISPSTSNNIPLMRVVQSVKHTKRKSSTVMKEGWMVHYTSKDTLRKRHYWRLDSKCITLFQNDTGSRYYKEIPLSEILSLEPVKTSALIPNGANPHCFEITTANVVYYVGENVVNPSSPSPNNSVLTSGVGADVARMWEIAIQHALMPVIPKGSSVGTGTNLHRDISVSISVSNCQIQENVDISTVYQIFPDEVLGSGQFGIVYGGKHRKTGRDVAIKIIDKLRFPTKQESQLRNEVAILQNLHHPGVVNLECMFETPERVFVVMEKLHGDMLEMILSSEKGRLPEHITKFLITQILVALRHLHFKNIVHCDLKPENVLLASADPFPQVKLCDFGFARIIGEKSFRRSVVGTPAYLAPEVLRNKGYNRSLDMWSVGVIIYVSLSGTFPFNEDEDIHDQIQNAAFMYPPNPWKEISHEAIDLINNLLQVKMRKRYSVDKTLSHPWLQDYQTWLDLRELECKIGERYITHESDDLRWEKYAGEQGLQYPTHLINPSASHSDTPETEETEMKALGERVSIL

This assay addresses Serine/threonine-protein kinase D1 (Homo sapiens) (UniProt Q15139). Briefly: inhibitors of human PKD1 kinase, biochemical, fluorescence polarization (AID 797). The following applies: PKD1 kinase fluorescence polarization assay; hits give high values; concentration not given here. Background: Fluorescence polarisation rises when a labelled molecule tumbles more slowly, as on binding a larger partner.
The inhibition is the relative decrease from the control value, in per cent. Turning to `CCC(C)NCC(=O)Nc1ccc([N+](=O)[O-])cc1C(=O)Nc1ccccc1F` (stereo unspecified), the inhibition is -10.9% (inactive).
In the case of `CCn1c2ccccc2c2cc(NC(=O)COC(=O)c3ccccc3Br)ccc21` it was -14.8% (inactive).
In the case of `Cc1ccc(-n2cc(CN(C)Cc3nccn3C)c(-c3cccc(C)c3)n2)cc1`, the inhibition was -5.32% (inactive).
The figure for `C#CCOCCOCCOCCNc1nc(N2CCN(C(=O)[C@H](CCCCN)n3cc([C@@H](N)C(C)CC)nn3)CC2)nc(N2CCN(C(=O)[C@H](Cc3ccc(O)cc3)n3cc([C@@H](N)C(C)CC)nn3)CC2)n1` (stereo partly specified) is -0.05% (inactive); for `COC(=O)[C@@H]1CC[C@H](C)[C@@H](c2ccc(C)cc2)N1C(=O)c1ccc(/C=N/O[C@H](C)c2cn([C@@H]3COC[C@H]3O)nn2)cc1` it is -8.4% (inactive).
For `O=Cc1ccc(Oc2cccc(C(F)(F)F)c2)nc1`, the inhibition was 7.02% (inactive).
In the case of `CCC1CO/C(=C(\C(=C(Cl)Cl)N2CCOCC2)[N+](=O)[O-])N1` (stereo unspecified) it was -0.65% (inactive); in that of `CCCCn1nc(C(=O)OCC(=O)Nc2sccc2C(N)=O)c2ccccc2c1=O`, 4.31% (inactive); in that of `O=C(OC1CCOC1=O)c1cccc(S(=O)(=O)Nc2ccc(F)cc2)c1` (stereo unspecified), 1.98% (inactive).
In the case of `CC(C)NC(=S)N1CCN(C(c2ccccc2)c2ccccc2)CC1` it was 3.7% (inactive); in that of `Cc1onc(C(=O)NCc2ccc(F)cc2)c1[N+](=O)[O-]`, 0.1% (inactive).
With `COc1cc(OC)c(C(=O)OC(C)C(=O)Nc2cc(C(F)(F)F)ccc2Cl)cc1OC` (stereo unspecified), the inhibition is 8.47% (inactive).
As to `Cc1nc2cc(NC(=O)NC3CC3)ccc2n1C`, the inhibition is -0.99% (inactive).
As for `CC(=O)c1ccc(Oc2cc(C)nc(-n3nc(C)cc3C)n2)cc1`, the inhibition is -3.62% (inactive).
In the case of `CCC(=O)Nc1ccc(C(=O)N2CCN(C(=O)c3ccco3)CC2)cc1` it was 2.96% (inactive); in that of `O=[N+]([O-])c1cc(S(=O)(=O)N2CCCC2)ccc1NN=C1CCCC1`, 2.42% (inactive); in that of `Nc1cccc(-c2cc(-c3ccccc3)nc(-c3cccc(N)c3)n2)c1`, -18.9% (inactive).
In the case of `Cc1ccc(/C=C/C(=O)Nc2cc(S(=O)(=O)N3CCCCCC3)ccc2OCC(F)(F)F)o1` it was -9.11% (inactive); in that of `O=C(NC(=S)N1CCN(Cc2ccccc2)CC1)c1ccccc1`, -10.3% (inactive); in that of `Cc1cn(C)c(=O)n(C)c1=O`, 1.43% (inactive).
`CCCCCC1CCC(c2nnc(SCC(C)=O)o2)CC1` (stereo unspecified): the inhibition was -8% (inactive).
In the case of `CNC(=O)COC(=O)c1cc(-c2ccc(OC)cc2)nc2ccccc12` it was -3.14% (inactive); in that of `COc1ccc(Nc2cc(C)nc(-n3nc(C)cc3C)n2)cc1`, 56.8% (active).
Regarding `CC(=O)Nc1ccc(NC(=S)NC(=O)/C=C/c2ccccc2)cc1`, the inhibition was -7.92% (inactive).
The figure for `CC(C)N1CCC(=NNc2ccc([N+](=O)[O-])cc2S(=O)(=O)N2CCOCC2)CC1` is -0.4% (inactive).
The figure for `Cc1noc(C)c1S(=O)(=O)N1CCCC(C(=O)Nc2nccs2)C1` (stereo unspecified) is -0.06% (inactive).
